This is part of a sample that, as a whole, favours compounds with a hit. Of some 83,000 tested, about 20% had one in any assay.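 96-well plates, one dose, 48 hours. Percent growth reported; active if below 10.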 Values without a mark were called inactive. Calls of active or inactive are those of the source.
tested on: HL-60(TB) leukemia; assay: NCI-60 one-dose screen, 48 h (100 = growth as untreated, 0 = no growth, -100 = all killed); conditions: 10 µM unless noted

Structure (SMILES)	growth
CNC(=O)c1cc(Oc2cccc3nc(NC(=O)Nc4ccc(F)cc4F)ccc23)ccn1	81.8%
COc1ccc(CN2C(=O)/C(=C\c3cc(OC)c(OC)c(OC)c3)c3cc(OC)ccc32)cc1	-27.2% (active)
O=C(/C=C/c1nnc2n(Cc3ccccc3)c(=O)c3c4c(sc3n12)CCCC4)c1ccccc1	43.5%
O=C(c1nc2ccccc2[nH]1)C1C(c2ccc(Cl)cc2)C2CC3CCCC[C@H]3N2[C@@]12C(=O)Nc1cc(Cl)ccc12 (some centres undefined)	23.8%

Source: PubChem BioAssay (NCI)
